The entries come from a sample that favours hits as a whole. How many sequences the whole screen found active is unknown. Values without a mark were called inactive.

The assay deals with T1, Caupolican (Caup) homeodomain DNA-binding domain.
T1 sequence: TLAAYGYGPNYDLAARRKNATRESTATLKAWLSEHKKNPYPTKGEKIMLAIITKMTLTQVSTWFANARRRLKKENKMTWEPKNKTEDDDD
The assay can be described thus: PBM E-score (8-mer, recovered from the published 9-mer minima) (E-score (dimensionless, -0.5 to 0.5)); Drosophila protein; higher = stronger relative binding preference, active = 0.31 or more. The method, boiled down:
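Caup's homeodomain DNA-binding domain (residues 214-303) was produced by in vitro transcription and translation and applied at 100 nM to custom-designed protein binding microarrays. Each value is an enrichment score giving relative binding preference for a short DNA word; higher means stronger. Published 9-mer scores were the minimum of their two constituent 8-mer scores, and the 8-mer values were recovered from those minima. A cutoff of 0.31 marks candidate binding sequences.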
As for CTGAACAC, the “PBM E-score” value was 0.235.

Consider ACTGATCC, for which the “PBM E-score” value was 0.062.

Turning to TATGTTAA, the “PBM E-score” value is 0.314 (active).

Regarding ATGGCCCC, the “PBM E-score” value is -0.175.

Regarding ATGTACTG, the “PBM E-score” value was 0.339 (active).

For the sequence CAGAACAG, the “PBM E-score” value was 0.0845.

Regarding AGACAAGA, the “PBM E-score” value is 0.256.

Consider ACGCTGTC, for which the “PBM E-score” value is 0.0456.

Consider AACAACAA, for which the “PBM E-score” value is 0.394 (active).

Consider GCTTAAAA, for which the “PBM E-score” value is -0.0795.

CCGGCTCA: the “PBM E-score” value was -0.123.

Turning to GACATGCA, the “PBM E-score” value was 0.394 (active).

With TATACATA, the “PBM E-score” value was 0.326 (active).

Regarding TAACAGCA, the “PBM E-score” value is 0.145.

Take AACATACC: the “PBM E-score” value was 0.303.

Turning to ATAGTACG, the “PBM E-score” value was 0.0984.

For the sequence CACACGGA, the “PBM E-score” value is 0.00106.

On to AACACAAA, for which the “PBM E-score” value was 0.207.

As to AAATACTT, the “PBM E-score” value is 0.1.

Regarding CACTTGTC, the “PBM E-score” value is 0.271.

In the case of CCGGTAAC, the “PBM E-score” value is -0.0103.

In the case of ACGACATA, the “PBM E-score” value is 0.299.

Take TCATGGAA: the “PBM E-score” value is 0.0375.

As for GACAAATA, the “PBM E-score” value was 0.218.

As to AGATGGTG, the “PBM E-score” value is -0.0838.

In the case of GTCGCGAA, the “PBM E-score” value was 0.00326.

On to GTACATGA, for which the “PBM E-score” value is 0.435 (active).

Turning to ACACGTCA, the “PBM E-score” value was 0.325 (active).

Take GTGGTTGA: the “PBM E-score” value was 0.0698.

Consider GTGTATCA, for which the “PBM E-score” value was 0.276.

Take CCCGTGTC: the “PBM E-score” value was 0.145.

For GCTCGTGA, the “PBM E-score” value is -0.064.

For ACATTTTC, the “PBM E-score” value was 0.161.

AGCTATAG: the “PBM E-score” value is -0.0145.

On to CATATCGG, for which the “PBM E-score” value was 0.0413.

As for ATTTGTAA, the “PBM E-score” value was 0.277.

With AATCCCCC, the “PBM E-score” value was -0.256.

For the sequence AGATTTTA, the “PBM E-score” value is 0.0905.

As for AGACAGGC, the “PBM E-score” value is -0.00368.

On to ACCGGGCC, for which the “PBM E-score” value was -0.228.

Regarding ATAGTACA, the “PBM E-score” value was 0.343 (active).

On to CGCAGGAC, for which the “PBM E-score” value is -0.0855.

For the sequence ACCAATCC, the “PBM E-score” value is -0.0418.

Consider TTCAACAA, for which the “PBM E-score” value was 0.299.

As to CTAGAGCA, the “PBM E-score” value is -0.132.

CGGTTCAA: the “PBM E-score” value is -0.15.

AAACATGA: the “PBM E-score” value was 0.409 (active).

AGACGGAC: the “PBM E-score” value is -0.0361.

AGGTACTG: the “PBM E-score” value was 0.0558.

On to CTCATAAA, for which the “PBM E-score” value was 0.05.

For CCCTTTCA, the “PBM E-score” value was -0.126.

Turning to CGTATCAC, the “PBM E-score” value was 0.101.

CGTTAAGC: the “PBM E-score” value is -0.0697.

Take GCGTGTAC: the “PBM E-score” value is 0.367 (active).

For ACGTATTG, the “PBM E-score” value was 0.151.

With ATGTCAAT, the “PBM E-score” value was 0.359 (active).

Take GTACACAC: the “PBM E-score” value was 0.331 (active).

With TCATGCAA, the “PBM E-score” value is 0.146.

As for ATTGCGGC, the “PBM E-score” value was -0.0444.

On to CGTTATAC, for which the “PBM E-score” value was 0.0592.

For ATTGTTCC, the “PBM E-score” value is 0.112.

For the sequence CACGAACA, the “PBM E-score” value was 0.27.

TTTGAAAA: the “PBM E-score” value was 0.105.

Regarding AAACACGG, the “PBM E-score” value is 0.257.

As to GGACATCA, the “PBM E-score” value was 0.234.

Turning to TCATCGCA, the “PBM E-score” value was 0.065.

On to CCCCATGC, for which the “PBM E-score” value was -0.233.

Regarding TATTGAAA, the “PBM E-score” value is 0.117.

Consider AAGAACAG, for which the “PBM E-score” value is 0.172.

On to ACTTAATC, for which the “PBM E-score” value was 0.0653.

In the case of ACCGGTTA, the “PBM E-score” value is -0.00609.

In the case of TCACACAA, the “PBM E-score” value is 0.193.

As to TGTTAACA, the “PBM E-score” value was 0.371 (active).

Consider CTGCATGA, for which the “PBM E-score” value is -0.0538.

For CTGATTAC, the “PBM E-score” value is 0.231.

Take ACCGTGTC: the “PBM E-score” value is 0.312 (active).

CTCATAAG: the “PBM E-score” value was 0.0492.

As to CGTGTTAA, the “PBM E-score” value is ≥ 0.33 (active).

As for TACACGGA, the “PBM E-score” value is 0.375 (active).

ATAACACG: the “PBM E-score” value was ≥ 0.334 (active).

For the sequence GGCTTGTA, the “PBM E-score” value is 0.312 (active).

As to CTACACAA, the “PBM E-score” value is 0.288.

Take ATATAGCC: the “PBM E-score” value is 0.0657.

For ATCCTCCG, the “PBM E-score” value was -0.0647.

Consider TCTTGTCA, for which the “PBM E-score” value is 0.329 (active).

On to CTAACAAC, for which the “PBM E-score” value was 0.278.

As for AATGTACG, the “PBM E-score” value is 0.153.

Consider AAGTACCA, for which the “PBM E-score” value was 0.195.

For the sequence ATAGACTA, the “PBM E-score” value was 0.115.

As for ACATGATG, the “PBM E-score” value was 0.351 (active).

Take AGAAGAGG: the “PBM E-score” value is -0.176.

As to CCAGTACC, the “PBM E-score” value was -0.0496.

With AGTACTAT, the “PBM E-score” value was 0.165.

As for AGGTTGTA, the “PBM E-score” value was ≥ 0.333 (active).

On to CCATACAC, for which the “PBM E-score” value was 0.105.

With AAATGTCA, the “PBM E-score” value was 0.266.

For the sequence AGCATATA, the “PBM E-score” value is 0.119.

As to AAGCATGC, the “PBM E-score” value was 0.122.

Turning to GTACACGA, the “PBM E-score” value is 0.427 (active).

With CTGTATCA, the “PBM E-score” value was 0.15.

As to TAGCGGGA, the “PBM E-score” value is -0.169.

On to AGTACAAA, for which the “PBM E-score” value is 0.26.

For ATGACAAC, the “PBM E-score” value is 0.375 (active).

As for AAATGCAT, the “PBM E-score” value was 0.0673.

Take CCTTGTCC: the “PBM E-score” value was 0.171.

As to CCAGTAAC, the “PBM E-score” value is -0.0237.

With AAACTCGA, the “PBM E-score” value was 0.0205.

As for ACTGTAAA, the “PBM E-score” value was 0.154.

Take ACATGGAG: the “PBM E-score” value was 0.257.

Regarding CCTATGAA, the “PBM E-score” value was -0.0468.

Turning to GTATACTA, the “PBM E-score” value was 0.16.

Take AATACACT: the “PBM E-score” value is 0.192.

For the sequence CGTACATC, the “PBM E-score” value was 0.263.

Turning to AGTAACGA, the “PBM E-score” value was 0.107.

As to AAGTAAAG, the “PBM E-score” value is -0.0403.

As to GAACACCA, the “PBM E-score” value is 0.195.

In the case of ACAGTTGC, the “PBM E-score” value is 0.0312.

The record behind these values is the supplement of paper PMC3724861.
